Data reported in ChEMBL document CHEMBL3433997, “St. Jude Leishmania screening dataset” (2016).

Assays:
Type in all cases: functional
[1] = target: Solute carrier family 2, facilitated glucose transporter member 1 (Homo sapiens) (UniProt P11166); experiment: ST_JUDE_LEISH: Cytotoxicity at 2uM final concentration against transgenic Leishmania Mexicana promastigotes LmGLUT1 that are glucose transport deficient and complemented with the human glucose transporter GLUT1. Activity is measured by DNA content using SYBR green in vitro
[2] = target: Hexose transporter 1 (Plasmodium falciparum) (UniProt O97467); experiment: ST_JUDE_LEISH: Cytotoxicity at 2uM final concentration against transgenic Leishmania Mexicana promastigotes LmPfHT that are glucose transport deficient and complemented with the Plasmodium falciparum hexose transporter. Activity is measured by DNA content using SYBR green in vitro
[3] = target: Glucose transporter (Leishmania mexicana) (UniProt O61059); experiment: ST_JUDE_LEISH: Cytotoxicity at 2uM final concentration against transgenic Leishmania Mexicana promastigotes LmGT2 that are glucose transport deficient and complemented with the L. Mexicana glucose transporter 2. Activity is measured by DNA content using SYBR green in vitro

Chain of Solute carrier family 2, facilitated glucose transporter member 1 (Homo sapiens) (P11166 whole entry): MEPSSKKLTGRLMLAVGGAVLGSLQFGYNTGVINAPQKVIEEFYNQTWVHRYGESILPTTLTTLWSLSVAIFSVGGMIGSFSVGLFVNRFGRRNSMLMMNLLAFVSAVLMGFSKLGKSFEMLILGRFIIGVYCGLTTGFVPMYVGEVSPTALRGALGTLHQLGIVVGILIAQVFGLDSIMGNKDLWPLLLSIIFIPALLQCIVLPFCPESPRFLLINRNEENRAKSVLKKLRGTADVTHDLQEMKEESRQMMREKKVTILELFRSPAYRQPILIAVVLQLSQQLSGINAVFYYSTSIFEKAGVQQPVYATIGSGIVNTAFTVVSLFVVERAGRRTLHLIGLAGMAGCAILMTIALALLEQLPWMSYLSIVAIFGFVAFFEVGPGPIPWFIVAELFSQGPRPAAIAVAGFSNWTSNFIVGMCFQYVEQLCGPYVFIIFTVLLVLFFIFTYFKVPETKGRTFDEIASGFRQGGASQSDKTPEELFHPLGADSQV

Row | SMILES | inhibition [1] [%] | inhibition [2] [%] | inhibition [3] [%]
1 | O=C(/C=C/c1ccc(Cl)c(Cl)c1)N1CCC(CN2CCC(c3c[nH]c4cnccc34)CC2)CC1 | 4.52 | 3.14 | 4.67
2 | Clc1ccc(CNc2nc(NCCc3c[nH]cn3)nc(N3CCCC4CCCCC43)n2)cc1 (stereo unspecified) | 3.99 | 4.86 | 3.89
3 | CC(Cc1ccc(OCCCCOc2ccccc2)cc1)NCCc1ccc(Oc2ccccc2)cc1 (stereo unspecified) | 87.5 | 84.7 | 78.2
4 | CC(C)CN(c1nc(C(=O)NNC(=O)[C@H](CC2CC2)NC(=O)c2cc3cc(OCCN(C)C)ccc3o2)cs1)C1CC1 | 6.19 | 6.53 | 7.9
5 | CCn1ccc2c3c(N)nc(N)nc3ccc21 | 1.21 | 2.13 | -1.34
6 | Cn1nccc1C(=O)NCCNCc1ccc(-c2ccc(-c3nc4cc(F)ccc4[nH]3)cc2)cc1 | 1.91 | 4.48 | 5.68
7 | O=C(Nc1cc(F)cc(F)c1)NC1CCN(CCCCCNC(=O)C2CC2c2ccc(Cl)c(Cl)c2)CC1 (stereo unspecified) | 0.3 | -0.08 | -2.77
8 | O=S(=O)(c1cc2ccccc2s1)N(CCC(O)(C(F)(F)F)C(F)(F)F)Cc1cccc(O)c1 | -0.29 | -1.09 | 1.75
9 | Cc1noc(-c2ccc3c(c2)CCN(CCC2CCC(NC(=O)/C=C/c4cccc(Cl)c4)CC2)CC3)n1 (stereo unspecified) | 1.02 | 0 | 0.68
10 | CCCCCCNC(=O)C1Cc2c([nH]c3cc(Cl)ccc23)C2(CCN(Cc3ccccc3)CC2)N1 (stereo unspecified) | 7.27 | 5.97 | 5.18
11 | OCCc1ccc(Nc2nccc(-c3nnc4ccccn34)n2)cc1 | 6.85 | 6.22 | 6.32
12 | CN1CCCN(Cc2cccc(-c3ccc(NS(=O)(=O)c4cccc5cccnc45)cc3)c2)CC1 | 1.84 | 1.21 | -3.11
13 | CCCCCCn1c(Sc2ccc(C#N)c([N+](=O)[O-])c2)nnc1-c1ccc(OC)cc1 | 5.67 | 5.13 | -3.74
14 | CCNc1cc(C(=O)N[C@@H](Cc2ccc(Cl)cc2)[C@H](O)CNC2CCCCC2)cc(N2CCCCS2(=O)=O)c1 | 0.89 | 1.36 | 1.39
15 | CCc1ccccc1OCCCON1C(=N)N=C(N)NC1(C)C | 28.6 | 37.9 | 29.2
16 | N#Cc1cccc(CNC(=O)c2cccc(Nc3ccnc4ccc(F)cc34)c2)c1 | -0.1 | 1.25 | 0.82

Row | SMILES | inhibition [1] [%] | inhibition [2] [%] | inhibition [3] [%]
17 | CC(C)(C)c1ccc(Cn2c(=N)n(CC(=O)c3ccc(-c4ccccc4)cc3)c3ccccc32)cc1 | 0.71 | -0.1 | -0.07
18 | Cc1ccc(C2CCN(CCCCNC(=O)c3ccc(-c4ccc(C(F)(F)F)cc4)cc3)CC2)c(O)c1 | -0.37 | -0.08 | -0.78
19 | O=C(Cc1cccc2ccccc12)NC1CCN(c2ccnc3cc(Cl)ccc23)C1 (stereo unspecified) | -2.29 | -1.67 | -0.88
20 | Cc1cccc2nc(-c3cccc(-c4cccc(NC(=O)c5ccc(=O)[nH]n5)c4)c3)[nH]c12 | 5.27 | 1.34 | 2.2
21 | CC(C)(C)c1cc(C(=O)N2CCN(c3ccc(C(F)(F)F)cn3)CC2)n(Cc2ccc(F)cc2)n1 | -1.9 | -3.19 | -1.88
22 | COc1ccc(CNCCc2cccs2)cc1-c1cccc(S(=O)(=O)NCCN2CCCC2)c1 | 2.17 | 2.94 | 0.9
23 | CCN(CC)S(=O)(=O)c1cc(-c2ccc(=O)n(CC(=O)c3ccc(C)cc3)n2)ccc1C | 4.68 | 6.23 | 2.45
24 | CCCCCCCN1CCC(NC(=O)Nc2ccnc3ccc(OC)cc23)C(CO)C1 (stereo unspecified) | -0.96 | -1.62 | -3.37
25 | Cc1cc2ccc(/C=C/C(=O)NC3CCC(CCN4CCc5ccc(C#N)cc5CC4)CC3)cc2[nH]1 (stereo unspecified) | 4.47 | 5.55 | 2.92
26 | Cc1ccccc1C(=O)NC(NC(=S)Nc1ccc([N+](=O)[O-])cc1)C(Cl)(Cl)Cl (stereo unspecified) | 0.54 | -1.37 | 0.22
27 | N#CC1(CCCNCCc2ccc(O)cc2)CCCc2c(O)cccc21 (stereo unspecified) | 14.1 | 12 | 11.7
28 | O=C(Nc1ccc(OC2CCN(Cc3ccc(F)cc3)CC2)c(Cl)c1)c1cccs1 | 2.99 | 0.38 | 8.58
29 | CCOc1ccccc1N1CCN(CCCNC(=O)/C(=C/C=C/c2cc3cc(Cl)c(Cl)cc3[nH]2)OC)CC1 | 1.44 | -0.07 | 1.24
30 | O=C(NCCc1ccc(F)cc1)c1ccc(N2CCN(c3ccncc3)CC2)nc1 | 2.72 | 0.74 | -4.35
31 | COc1cccc(CN2CCCC(OC(c3ccc(F)cc3)c3ccc(F)cc3)C2)c1O (stereo unspecified) | 0.04 | 0.76 | -1.69
32 | Cc1cccc(Nc2nccc(Nc3cccc(C(=O)NCCN4CCOCC4)c3)n2)c1 | 2.19 | 1.2 | 1.44
